Calls of active or inactive are those of the source. Rule for the calls: active = hit-call score of the fitted dose curve at least 0.9, where 1 is the maximum; inactive = score below 0.9.
Columns and labels:
[1] = read-out: Thrombomodulin, THBD (gene 7056); assay: BSK_CASM3C_Thrombomodulin: BioMAP Diversity Plus: CASM3C Assay for Thrombomodulin Biomarker Activity (AID 2283051); details: primary human coronary artery smooth muscle cells; actives raise or lower the signal;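 note: thrombomodulin protein level measured by ELISA 24 h after dosing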
[2] = read-out: Tissue Factor, F3 (gene 2152); assay: BSK_CASM3C_TissueFactor: BioMAP Diversity Plus: CASM3C Assay for Tissue Factor Biomarker Activity (AID 2283052); details: primary human coronary artery smooth muscle cells; actives raise or lower the signal;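 note: cell surface tissue factor protein level read by ELISA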
[3] = read-out: Interferon-gamma inducible Protein 10 (IP10), CXCL10 (gene 3627); assay: BSK_hDFCGF_IP10: BioMAP Diversity Plus: hDFCGF Assay for Interferon-gamma inducible Protein 10 (IP10) Biomarker Activity (AID 2283053); details: primary human foreskin fibroblasts; actives raise or lower the signal
Summary of the method: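 ELISA quantification of IP-10 after a 24 h chemical exposure of human dermal foreskin fibroblast primary cultures. Both increases and decreases versus DMSO fitted.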

[4] = read-out: Urokinase-type plasminogen activator receptor (uPAR), PLAUR (gene 5329); assay: BSK_CASM3C_uPAR: BioMAP Diversity Plus: CASM3C Assay for Urokinase-type plasminogen activator receptor (uPAR) Biomarker Activity (AID 2283054); details: primary human coronary artery smooth muscle cells; actives raise or lower the signal;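 note: cell-surface uPAR protein level quantified by ELISA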
[5] = read-out: Vascular cell adhesion molecule 1 (VCAM1), VCAM1 (gene 7412); assay: BSK_CASM3C_VCAM1: BioMAP Diversity Plus: CASM3C Assay for Vascular cell adhesion molecule 1 (VCAM1) Biomarker Activity (AID 2283055); details: primary human coronary artery smooth muscle cells; actives raise or lower the signal;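 note: VCAM-1 protein level quantified by ELISA on the cells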
[6] = read-out: Collagen III, COL3A1 (gene 1281); assay: BSK_hDFCGF_CollagenIII: BioMAP Diversity Plus: hDFCGF Assay for Collagen III Biomarker Activity (AID 2283056); details: primary human foreskin fibroblasts; actives raise or lower the signal
Summary of the method: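 Human foreskin primary fibroblasts were exposed to test chemicals for 24 h, after which collagen III was quantified by ELISA. Activity was fitted bidirectionally against DMSO as negative control and baseline.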

[7] = read-out: Epidermal growth factor receptor (EGFR), EGFR (gene 1956); assay: BSK_hDFCGF_EGFR: BioMAP Diversity Plus: hDFCGF Assay for Epidermal growth factor receptor (EGFR) Biomarker Activity (AID 2283057); details: primary human foreskin fibroblasts; actives raise or lower the signal
Summary of the method: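 EGFR levels by ELISA in human dermal fibroblast cultures, 24 h post-treatment, fitted bidirectionally versus DMSO. Parallel wells stained with sulforhodamine B to detect overt cytotoxicity.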

[8] = read-out: Interleukin-8 (IL8), CXCL8 (gene 3576); assay: BSK_hDFCGF_IL8: BioMAP Diversity Plus: hDFCGF Assay for Interleukin-8 (IL8) Biomarker Activity (AID 2283058); details: primary human foreskin fibroblasts; actives raise or lower the signal
Summary of the method: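 hDFCGF human dermal fibroblasts; 24 h chemical exposure; IL-8 by ELISA; bidirectional curve fit vs DMSO baseline; gain or loss of signal scored.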

[9] = BSK_hDFCGF_Proliferation: Cell Proliferation Assessment in the BioMAP Diversity Plus: hDFCGF Assay (AID 2283059); details: primary human foreskin fibroblasts;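 note: curves fitted for both rise and fall of signal versus DMSO baseline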
Summary of the method: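 Sub-confluent human foreskin fibroblast cultures receive test chemical […]. Relative cell number is quantified by sulforhodamine B staining (0.1%, after 10% TCA fixation) at 560 nm, with bidirectional fitting referenced to DMSO.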

[10] = read-out: Macrophage colony-stimulating factor (MCSF), CSF1 (gene 1435); assay: BSK_hDFCGF_MCSF: BioMAP Diversity Plus: hDFCGF Assay for Macrophage colony-stimulating factor (MCSF) Biomarker Activity (AID 2283060); details: primary human foreskin fibroblasts; actives raise or lower the signal
Summary of the method: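 Human foreskin primary fibroblasts were treated with test chemical for 24 h, and M-CSF was then measured by ELISA. Data were fitted bidirectionally against DMSO as the negative control and activity baseline.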

[11] = BSK_hDFCGF_SRB: Viability Assessment in the BioMAP Diversity Plus: hDFCGF Assay (AID 2283061); details: primary human foreskin fibroblasts;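 note: cells exposed to compound for 24 h before the read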
Summary of the method: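 Human foreskin primary fibroblasts were treated with compound and assessed 24 h after dosing. Total protein was measured by sulforhodamine B staining (0.1% SRB after 10% TCA fixation, 560 nm read) as a cytotoxicity marker, with bidirectional fitting against DMSO baseline.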

[12] = read-out: TIMP metallopeptidase inhibitor 1 (TIMP1), TIMP1 (gene 7076); assay: BSK_hDFCGF_TIMP1: BioMAP Diversity Plus: hDFCGF Assay for TIMP metallopeptidase inhibitor 1 (TIMP1) Biomarker Activity (AID 2283062); details: primary human foreskin fibroblasts; actives raise or lower the signal
Summary of the method: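 Primary human foreskin fibroblasts in the hDFCGF system were dosed with compound for 24 h, then TIMP-1 was measured by ELISA. Activity was fitted bidirectionally relative to DMSO control; parallel SRB staining assessed cytotoxicity.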

[13] = read-out: Monokine induced gamma interferon (MIG), CXCL9 (gene 4283); assay: BSK_hDFCGF_MIG: BioMAP Diversity Plus: hDFCGF Assay for Monokine induced gamma interferon (MIG) Biomarker Activity (AID 2283063); details: primary human foreskin fibroblasts; actives raise or lower the signal
Summary of the method: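 ELISA read-out of MIG from primary human dermal fibroblasts 24 h post-dosing. Gain or loss of signal fitted bidirectionally, DMSO as baseline.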

[14] = read-out: Matrix Metallopeptidase 1 (MMP1), MMP1 (gene 4312); assay: BSK_hDFCGF_MMP1: BioMAP Diversity Plus: hDFCGF Assay for Matrix Metallopeptidase 1 (MMP1) Biomarker Activity (AID 2283064); details: primary human foreskin fibroblasts; actives raise or lower the signal
Summary of the method: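 Human foreskin fibroblasts exposed to chemical for 24 h; MMP1 detected by ELISA, with DMSO as baseline for bidirectional fitting.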

[15] = read-out: Vascular cell adhesion molecule 1 (VCAM1), VCAM1 (gene 7412); assay: BSK_hDFCGF_VCAM1: BioMAP Diversity Plus: hDFCGF Assay for Vascular cell adhesion molecule 1 (VCAM1) Biomarker Activity (AID 2283065); details: primary human foreskin fibroblasts; actives raise or lower the signal;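 for AC50: VCAM-1 protein level quantified by ELISA after 24 h chemical exposure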
Summary of the method: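 Primary human foreskin fibroblasts (hDFCGF system) were dosed with chemical and VCAM-1 was measured by ELISA 24 h later. Bidirectional curve fitting used DMSO as negative control and activity baseline.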

[16] = read-out: Plasminogen activator inhibitor-1 (PAI1), SERPINE1 (gene 5054); assay: BSK_hDFCGF_PAI1: BioMAP Diversity Plus: hDFCGF Assay for Plasminogen activator inhibitor-1 (PAI1) Biomarker Activity (AID 2283066); details: primary human foreskin fibroblasts; actives raise or lower the signal
Summary of the method: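 PAI-1 levels in human dermal foreskin fibroblasts were quantified by ELISA 24 h after dosing, with gain or loss analysed against DMSO. Overt cytotoxicity was checked by sulforhodamine B total-protein staining in parallel cultures.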

[17] = read-out: Intercellular Adhesion Molecule 1 (ICAM1), ICAM1 (gene 3383); assay: BSK_KF3CT_ICAM1: BioMAP Diversity Plus: KF3CT Assay for Intercellular Adhesion Molecule 1 (ICAM1) Biomarker Activity (AID 2283067); details: primary human keratinocytes with fibroblasts; actives raise or lower the signal
Summary of the method: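 Human keratinocyte plus foreskin fibroblast primary co-culture was exposed to chemical for 24 h. ICAM-1 was then quantified by ELISA, and the data were fit bidirectionally against DMSO as the negative control and baseline.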

[18] = read-out: Interferon-gamma inducible Protein 10 (IP10), CXCL10 (gene 3627); assay: BSK_KF3CT_IP10: BioMAP Diversity Plus: KF3CT Assay for Interferon-gamma inducible Protein 10 (IP10) Biomarker Activity (AID 2283068); details: primary human keratinocytes with fibroblasts; actives raise or lower the signal
Summary of the method: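 ELISA read-out of IP-10 after 24 h chemical dosing of human skin primary co-culture (keratinocytes, foreskin fibroblasts). Gain or loss of signal relative to DMSO, bidirectional curve fit.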

[19] = BSK_KF3CT_SRB: Viability Assessment in the BioMAP Diversity Plus: KF3CT Assay (AID 2283069); details: primary human keratinocytes with fibroblasts;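 note: fitted for both signal gain and loss against DMSO baseline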
Summary of the method: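 Overt cytotoxicity is assessed as total protein by sulforhodamine B staining in parallel human skin co-cultures at 24 h after dosing. DMSO serves as negative control and baseline.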

[20] = read-out: Interleukin-1 alpha (IL1a), IL1A (gene 3552); assay: BSK_KF3CT_IL1a: BioMAP Diversity Plus: KF3CT Assay for Interleukin-1 alpha (IL1a) Biomarker Activity (AID 2283070); details: primary human keratinocytes with fibroblasts; actives raise or lower the signal
Summary of the method: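 Readout is IL-1a level by ELISA, compared bidirectionally with DMSO as baseline. Cells: human keratinocytes co-cultured with foreskin fibroblasts, harvested 24 h post-dose.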

Measured: AC50

ClC1(Cl)C2(Cl)C3(Cl)C4(Cl)C(Cl)(Cl)C5(Cl)C3(Cl)C1(Cl)C5(Cl)C24Cl (configuration not stated)
active: [9] 0.572 µM
inactive: all other assays above

C(=NC1CCCCC1)=NC1CCCCC1
active: [1] 34.5 µM | [2] 25.1 µM | [3] 11.7 µM | [4] 26.8 µM | [5] 20 µM | [6] 33.2 µM | [8] 32.4 µM | [9] 20 µM | [10] 20 µM | [11] 13.8 µM | [12] 14.9 µM | [13] 26.8 µM | [14] 32.7 µM | [15] 10.7 µM | [16] 20 µM | [17] 20 µM | [18] 14.9 µM | [19] 15 µM | [20] 17.2 µM
inactive: [7]

O=C(O)C(F)(F)C(F)(F)C(F)(F)C(F)(F)C(F)(F)C(F)(F)F
inactive: all assays above

Oc1c(I)cc(I)cc1I
active: [4] 0.191 µM | [6] 4.24 µM | [9] 8.03 µM | [11] 20 µM | [16] 11.5 µM | [17] 20 µM | [18] 23 µM | [20] 27.7 µM
inactive: all other assays above

CC12CC1(C)C(=O)N(c1cc(Cl)cc(Cl)c1)C2=O (configuration not stated)
inactive: all assays above

C[C@@H]1C[C@@H]([C@H](O)CC2CC(=O)NC(=O)C2)C(=O)[C@@H](C)C1
active: [3] 2.32 µM | [4] 3.8 µM | [5] 0.926 µM | [8] 7.54 µM | [9] 4.27 µM | [10] 4.1 µM | [12] 2.49 µM | [13] 4.4 µM | [14] 3.37 µM | [15] 0.915 µM | [16] 2.9 µM | [17] 7.24 µM | [18] 12.9 µM | [19] 11.6 µM | [20] 31.2 µM
inactive: [1] | [2] | [7]

OCc1ccco1
active: [9] 29.6 µM
inactive: all other assays above

CCCCCCCCc1ccc(O)cc1
active: [1] 34.6 µM | [2] 28.7 µM | [3] 25.8 µM | [4] 39.1 µM | [5] 33.9 µM | [6] 20.1 µM | [8] 36 µM | [9] 7.67 µM | [10] 32.9 µM | [11] 26.4 µM | [12] 33.3 µM | [13] 34.8 µM | [14] 31.9 µM | [15] 27.9 µM | [16] 14 µM | [17] 31.2 µM | [18] 29.5 µM | [19] 27.7 µM | [20] 25 µM
inactive: [7]

O=C1C2(Cl)C3(Cl)C4(Cl)C(Cl)(Cl)C5(Cl)C3(Cl)C1(Cl)C5(Cl)C24Cl (configuration not stated)
active: [1] 33.6 µM | [2] 19.3 µM | [3] 4.03 µM | [4] 18 µM | [5] 29 µM | [6] 3.46 µM | [7] 2.09 µM | [8] 14.3 µM | [9] 1.42 µM | [10] 21.9 µM | [11] 16.4 µM | [12] 30 µM | [13] 31 µM | [14] 19.3 µM | [15] 4.35 µM | [16] 8.81 µM | [17] 33 µM | [19] 8.1 µM | [20] 22.9 µM

ClCC(Cl)CCl
inactive: all assays above

CC(=O)[O][Hg][c]1ccccc1
active: [2] 3.97 µM | [3] 0.289 µM | [4] 0.487 µM | [5] 0.836 µM | [6] 0.279 µM | [8] 0.148 µM | [9] 0.148 µM | [10] 0.447 µM | [11] 0.464 µM | [12] 0.148 µM | [13] 0.208 µM | [14] 0.148 µM | [15] 0.511 µM | [16] 0.183 µM | [17] 0.467 µM | [18] 0.148 µM | [19] 0.617 µM | [20] 0.707 µM
inactive: [1] | [7]

From PubChem BioAssay (EPA / NIEHS)
